Laboratory results as given in PubChem BioAssay (NCATS).
Results filed as inconclusive are left out. Where a call stands in place of a potency, no number is given. Activity calls are given as the source filed them. Unless noted, calls come from the whole dose curve; as a rule, active = well fitted curve in the direction sought with a large enough effect; inconclusive = small, poorly fitted or top-dose-only effect, or another doubt; inactive = no such curve, though single readings can be large; an effect the other way counts as inactive or inconclusive.

Assays:
[1] = HepG2 viability counterscreen (readout 1: protease activity) against the NCATS DSHEA and TCM libraries (AID 1794841);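 note: cells exposed to compounds for about 24 h before the protease read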
In short: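 HepG2 cells, 1,000/well, attached ~4 h, then exposed ~24 h at 37C to substances. Protease activity read by fluorescence of 25 uM GF-AFC (Ex/Em 380/510 nm) after 30 min; ATP then by CellTiter-Glo luminescence.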

[2] = target: Glutathione peroxidase 1 (Homo sapiens) (UniProt P07203); assay: Primary qHTS Assay for Inhibitors of Recombinant Selenoprotein Glutathione Peroxidase 1 (GPX1) (AID 1845191); note: nearly all actives have a fitted effect of over 65% in size; note: potency is the fitted concentration of half-maximal effect
Glutathione peroxidase 1 (Homo sapiens), sequence (P07203 whole entry, looked up): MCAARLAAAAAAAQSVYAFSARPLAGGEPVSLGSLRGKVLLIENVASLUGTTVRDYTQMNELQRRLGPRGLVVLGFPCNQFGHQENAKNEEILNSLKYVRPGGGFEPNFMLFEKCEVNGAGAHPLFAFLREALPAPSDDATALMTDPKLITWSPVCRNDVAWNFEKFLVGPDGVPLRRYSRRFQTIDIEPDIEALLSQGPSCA
In short: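 10 nM GPX1 + cpd, 30 min RT; start w/ 1 mM GSH, 0.5 mM cumene hydroperoxide, 0.5 mM NADPH, 100 nM GR, 0.01% BSA; buffer 50 mM Tris-HCl pH 7.5, 2 mM EDTA, 150 mM NaCl; Fl 340/450, 0 & 15 min.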

[3] = target: Cytochrome P450 2D6 (Homo sapiens) (UniProt P10635); assay: qHTS for inhibitors of CYP2D6 against the NCATS DSHEA and TCM libraries (AID 1919972)
Cytochrome P450 2D6 (Homo sapiens), sequence (P10635 whole entry, looked up): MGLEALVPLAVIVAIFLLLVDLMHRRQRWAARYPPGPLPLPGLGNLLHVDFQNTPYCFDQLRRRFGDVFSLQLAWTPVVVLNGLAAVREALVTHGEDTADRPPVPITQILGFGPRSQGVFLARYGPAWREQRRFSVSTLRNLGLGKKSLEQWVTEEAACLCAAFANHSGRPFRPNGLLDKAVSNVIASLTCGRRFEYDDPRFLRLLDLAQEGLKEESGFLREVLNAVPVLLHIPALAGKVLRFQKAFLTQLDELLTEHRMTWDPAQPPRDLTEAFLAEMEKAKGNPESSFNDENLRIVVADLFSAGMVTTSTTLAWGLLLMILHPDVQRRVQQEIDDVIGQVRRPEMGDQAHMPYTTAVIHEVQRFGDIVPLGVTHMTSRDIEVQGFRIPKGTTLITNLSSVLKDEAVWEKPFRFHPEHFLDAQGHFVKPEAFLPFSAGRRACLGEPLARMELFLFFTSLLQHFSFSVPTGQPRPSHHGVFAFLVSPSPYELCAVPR
In short: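 Luminescent P450-Glo read-out of CYP2D6 turnover of a luciferin substrate after NADPH-driven reaction of 30-45 min at room temperature. Compounds were first preincubated 15 min with enzyme at titrated concentrations; quinidine was the intraplate control.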

[4] = target: Cytochrome P450 2C9 (Homo sapiens) (UniProt P11712); assay: qHTS for inhibitors of CYP2C9 against the NCATS DSHEA and TCM libraries (AID 1919973); note: potency is the fitted concentration of half-maximal effect;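 for activity change, negative = inhibition: luminogenic pro-luciferin CYP2C9 substrate turned into luciferin with NADPH regeneration; series mostly up to about 34 µM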
Cytochrome P450 2C9 (Homo sapiens), sequence (P11712 whole entry, looked up): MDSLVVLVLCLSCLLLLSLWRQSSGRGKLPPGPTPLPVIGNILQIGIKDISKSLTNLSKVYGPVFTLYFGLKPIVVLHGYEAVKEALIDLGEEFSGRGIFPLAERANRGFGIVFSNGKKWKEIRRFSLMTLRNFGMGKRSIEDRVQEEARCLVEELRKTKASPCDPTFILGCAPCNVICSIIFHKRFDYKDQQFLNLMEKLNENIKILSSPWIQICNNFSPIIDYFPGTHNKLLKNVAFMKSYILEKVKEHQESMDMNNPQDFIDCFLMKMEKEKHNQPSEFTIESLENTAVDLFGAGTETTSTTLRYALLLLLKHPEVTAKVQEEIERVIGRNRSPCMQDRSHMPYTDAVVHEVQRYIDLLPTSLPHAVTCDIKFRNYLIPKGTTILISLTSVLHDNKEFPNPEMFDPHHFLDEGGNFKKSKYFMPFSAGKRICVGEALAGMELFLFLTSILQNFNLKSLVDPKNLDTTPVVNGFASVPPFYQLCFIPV
In short: (§1)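 Luminescent P450-Glo format: compounds preincubated 15 min with enzyme and luciferin substrate, reaction run 30-45 min after NADPH regeneration solution. Intraplate controls: ketoconazole for CYP3A4 and CYP2C19, sulfaphenazole for CYP2C9.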

[5] = KB-3-1 P-gp reporter qHTS against the NCATS DSHEA and TCM libraries (AID 1919975)
In short: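 Parental KB-3-1 cells, 500 cells/well, in DMEM with 10% FBS, exposed 72 h at 37 C to compounds in concentration-response. Viability read by CellTiter-Glo luminescence after 30 min at room temperature.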

[6] = qHTS Counterscreen for compound interference against the NCATS DSHEA and TCM libraries (AID 1919978); settings: firefly luciferase detection reagent interference, luminescence;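 note: compounds preincubated with 1 µM D-luciferin or buffer before detection reagent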
In short: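 Firefly luciferase detection reagent was added after compounds (19.5 nM–39.8 uM final) had been incubated 15 min at room temperature with 1 uM D-luciferin or with 100 mM phosphate buffer alone. Luminescence was read after 30 min at room temperature.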

[7] = Dual reporter qHTS for agonist of Pregnane X Receptor (hPXR) against the NCATS DSHEA and TCM libraries: Fluorescence readout (AID 1920058)
In short: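 hPXR-Luc HepG2 cells, 2000/well in charcoal-stripped serum, attached 5 h, dosed for ~24 h at 37 °C. Fluorescence read is CellTiter-Fluor viability (Ex/Em 405/540 nm); rifampicin positive, tetraoctyl ammonium bromide (92 µM) cytotoxicity controls.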

[8] = target: Nuclear receptor subfamily 1 group I member 2 (Homo sapiens) (UniProt O75469); assay: Dual reporter qHTS for antagonist of Pregnane X Receptor (hPXR) against the NCATS DSHEA and TCM libraries: Luminescence Readout (AID 1920060)
Nuclear receptor subfamily 1 group I member 2 (Homo sapiens), sequence (O75469 whole entry, looked up): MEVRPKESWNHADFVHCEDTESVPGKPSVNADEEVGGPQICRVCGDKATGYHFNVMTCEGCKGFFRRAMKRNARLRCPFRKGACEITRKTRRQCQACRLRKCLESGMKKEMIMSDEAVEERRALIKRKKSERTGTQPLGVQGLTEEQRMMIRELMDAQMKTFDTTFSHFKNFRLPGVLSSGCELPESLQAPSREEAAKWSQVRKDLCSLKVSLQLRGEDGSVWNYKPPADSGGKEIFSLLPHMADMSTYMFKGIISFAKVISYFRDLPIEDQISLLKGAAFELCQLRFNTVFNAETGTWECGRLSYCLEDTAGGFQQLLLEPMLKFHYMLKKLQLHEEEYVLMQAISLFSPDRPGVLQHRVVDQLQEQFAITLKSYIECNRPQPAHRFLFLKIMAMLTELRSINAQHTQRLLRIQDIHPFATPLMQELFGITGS
In short: (§2)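 Rifampicin-stimulated (2 uM final) hPXR-luciferase HepG2 cells were treated for 24 h with DSNP/TCM substances. Viability came from CellTiter-Fluor fluorescence, reporter activity from ONE-Glo luminescence.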

[9] = Dual reporter qHTS for antagonist of Pregnane X Receptor (hPXR) against the NCATS DSHEA and TCM libraries: Fluorescence Readout (AID 1920061)
In short: as §2

[10] = target: Phospholipid hydroperoxide glutathione peroxidase GPX4 (Homo sapiens) (UniProt P36969); assay: Primary qHTS Assay for Inhibitors of Recombinant Selenoprotein Glutathione Peroxidase 4 (GPX4) (AID 1845192); note: nearly all actives have a fitted effect of over 65% in size; note: potency is the fitted concentration of half-maximal effect; for activity change, negative = inhibition: series mostly up to about 50 µM
Phospholipid hydroperoxide glutathione peroxidase GPX4 (Homo sapiens), sequence (P36969 whole entry, looked up): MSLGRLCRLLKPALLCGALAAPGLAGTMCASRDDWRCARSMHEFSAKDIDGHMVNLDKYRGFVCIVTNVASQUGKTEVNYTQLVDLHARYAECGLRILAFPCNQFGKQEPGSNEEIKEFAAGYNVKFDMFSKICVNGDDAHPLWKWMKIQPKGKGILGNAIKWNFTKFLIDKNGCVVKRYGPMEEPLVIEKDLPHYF
In short: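 NADPH consumption, followed by fluorescence at 340/450 nm between 0 and 15 min, reports GPX4 activity via coupled glutathione reductase (100 nM). Enzyme 200 nM was pre-exposed to compound 30 min; 0.5 mM cumene hydroperoxide and 1 mM GSH served as substrates.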

[11] = target: Luciferin 4-monooxygenase (Photinus pyralis) (UniProt P08659); assay: Primary firefly luciferase (FLuc) qHTS assay for identification of artifact compounds. (AID 1845220); note: nearly all actives have a fitted effect of over 60% in size; for activity change, negative = inhibition: series mostly up to about 54 µM
In short: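 Compounds sat 15 min at room temperature with 10 uM luciferin and 10 uM ATP (pH 7.6 Tris acetate). Firefly luciferase (10 nM final) was then added, and luminescence was read 5 min later. Data normalized to no-enzyme and DMSO controls were Hill-fitted.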

[12] = Primary fluorescence-based thiol-reactive (MSTI) qHTS assay for identification of artifact compounds. (AID 1845221);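 note: series mostly up to about 54 µM; thiol-reactive compounds lower the probe fluorescence signal; nearly all actives have a fitted effect of over 65% in size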
In short: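 In PBS pH 7.4 with 2% DMSO, each compound met 4 uM MSTI for one hour at ambient temperature, shielded from light, before fluorescence detection.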

[13] = system: Nanoluciferase (engineered Oplophorus gracilirostris luciferase); assay: Primary Nanoluciferase (NLuc) qHTS assay for identification of artifact compounds. (AID 1845222); note: series mostly up to about 54 µM
In short: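 Luminescence from secreted NLuc (filtered, 1:55-diluted S16 cell medium) read 5 min after Nano-Glo substrate; compounds preincubated 15 min, RT. Hill fits of inhibition normalized to DMSO and no-enzyme.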

[14] = Primary redox qHTS assay for identification of artifact compounds. (AID 1845223)
In short: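 Amplex Red (25 uM) and HRP (250 mU/mL) in HBSS, with compounds for 15 min, then 250 uM DTT for 30 min, room temperature, dark. Fluorescence 525/598 nm read; normalized to DMSO and 10 uM DA3003; Hill fit.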

[15] = target: Cytochrome P450 2C19 (Homo sapiens) (UniProt P33261); assay: qHTS for inhibitors of CYP2C19 against the NCATS DSHEA and TCM libraries (AID 1919974);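 note: luminescence from luciferin released by CYP2C19 oxidation of a pro-luciferin substrate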
Cytochrome P450 2C19 (Homo sapiens), sequence (P33261 whole entry, looked up): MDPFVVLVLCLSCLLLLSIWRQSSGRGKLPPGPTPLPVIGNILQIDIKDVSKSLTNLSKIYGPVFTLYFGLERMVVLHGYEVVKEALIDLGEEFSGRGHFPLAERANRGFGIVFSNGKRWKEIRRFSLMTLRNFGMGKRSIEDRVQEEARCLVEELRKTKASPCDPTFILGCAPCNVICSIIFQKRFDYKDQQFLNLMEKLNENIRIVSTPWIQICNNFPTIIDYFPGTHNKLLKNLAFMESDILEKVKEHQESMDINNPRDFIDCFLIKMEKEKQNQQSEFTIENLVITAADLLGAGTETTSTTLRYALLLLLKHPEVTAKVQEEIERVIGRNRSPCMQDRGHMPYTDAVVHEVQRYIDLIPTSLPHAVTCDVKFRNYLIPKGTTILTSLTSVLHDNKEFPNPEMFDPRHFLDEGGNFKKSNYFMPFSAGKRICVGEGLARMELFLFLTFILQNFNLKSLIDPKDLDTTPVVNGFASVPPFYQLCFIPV
In short: as §1

[16] = target: Cytochrome P450 1A2 (Homo sapiens) (UniProt P05177); assay: qHTS for inhibitors of CYPIA2 against the NCATS DSHEA and TCM libraries (AID 1919976);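 note: light from luciferin formed by CYP1A2 from a pro-luciferin substrate; series mostly up to about 37 µM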
Cytochrome P450 1A2 (Homo sapiens), sequence (P05177 whole entry, looked up): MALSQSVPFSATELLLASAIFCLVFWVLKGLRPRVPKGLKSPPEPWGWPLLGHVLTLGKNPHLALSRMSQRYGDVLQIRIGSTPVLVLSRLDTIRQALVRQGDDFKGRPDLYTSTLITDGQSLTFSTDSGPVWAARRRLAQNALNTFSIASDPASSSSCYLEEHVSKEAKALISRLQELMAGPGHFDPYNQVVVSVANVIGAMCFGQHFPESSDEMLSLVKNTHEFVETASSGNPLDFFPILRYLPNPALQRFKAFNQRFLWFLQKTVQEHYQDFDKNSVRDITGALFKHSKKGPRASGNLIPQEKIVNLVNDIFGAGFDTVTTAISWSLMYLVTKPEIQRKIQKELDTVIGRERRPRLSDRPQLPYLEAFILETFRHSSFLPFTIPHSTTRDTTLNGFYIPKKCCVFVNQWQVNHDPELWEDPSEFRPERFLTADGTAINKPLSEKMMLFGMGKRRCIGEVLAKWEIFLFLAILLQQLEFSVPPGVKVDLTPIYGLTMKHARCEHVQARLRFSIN
In short: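 Human CYP1A2 with pro-luciferin substrate (typically 100 mM KPO4), 15 min preincubation with compound, then 1x NADPH regeneration for 30-45 min at room temperature in the dark. Luciferin quantified by luciferase luminescence; furafylline intraplate control.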

[17] = target: Nuclear receptor subfamily 1 group I member 2 (Homo sapiens) (UniProt O75469); assay: Dual reporter qHTS for agonist of Pregnane X Receptor (hPXR) against the NCATS DSHEA and TCM libraries: Luminescence readout (AID 1920059)
In short: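 Luminescent PXR reporter read (ONE-Glo) after a CellTiter-Fluor viability read, following 24 h, 37C treatment of HepG2 cells stably carrying hPXR-Luc.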

[18] = qHTS drug screen for cell cycle checkpoint inhibitors in PARPi-resistant BRCA-mutant ovarian cancer cell lines. (AID 1963452; calls by dose curve); settings: PEO1/OlaR viability, CellTiter-Glo luminescence, 96 h, stronger effect = lower value
In short: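 PEO1, PEO4 and PEO1/OlaR ovarian cancer cells, 600 per well, exposed 96 h at 37C to a dilution series. Viability read by CellTiter-Glo luminescence, normalized to DMSO and empty wells; activity summarized as Z-AUC.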

[19] = target: Metallo-beta-lactamase type 2 (Klebsiella pneumoniae) (UniProt C7C422); assay: qHTS to identify inhibitors of the New Delhi Metallo-beta-lactamase (NDM): assay validation screen against the NCATS LOPAC Collection (AID 1794843);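 note: nitrocefin turnover by NDM-1 measured as 485 nm absorbance at plateau; series mostly up to about 38 µM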
Metallo-beta-lactamase type 2 (Klebsiella pneumoniae), sequence (C7C422 whole entry, looked up): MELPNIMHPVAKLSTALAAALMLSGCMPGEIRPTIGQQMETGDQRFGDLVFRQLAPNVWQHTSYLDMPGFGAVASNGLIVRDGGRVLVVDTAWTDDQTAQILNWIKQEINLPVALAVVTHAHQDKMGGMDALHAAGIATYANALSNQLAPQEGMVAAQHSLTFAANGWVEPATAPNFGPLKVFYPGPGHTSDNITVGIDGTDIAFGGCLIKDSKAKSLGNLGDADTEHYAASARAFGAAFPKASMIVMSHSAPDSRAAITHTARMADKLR
In short: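 Nitrocefin hydrolysis (50 uM substrate stock) by NDM-1, 2 nM final, was followed by 485 nm absorbance after compound preincubation; buffer was 50 mM HEPES pH 7.0, 1 uM ZnSO4, 0.01% Tween20.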

CC1=C(/C=C/C(C)=C/C=C/C(C)=C/CO)C(C)(C)CCC1
outcome [1]: inactive | Potency [2]: inactive | outcome [3]: inactive | Potency [4]: 14.1 µM (active) | outcome [5]: inactive | max response [6]: 0.358% (inactive) | outcome [7]: inactive | outcome [8]: inactive | outcome [9]: inactive

NCc1ccccc1CC(=O)N[C@@H]1C(=O)N2C(C(=O)O)=C(CSc3nnnn3CC(=O)O)CS[C@H]12
Potency [2]: 5.08 µM (active) | Potency [10]: 15.8 µM (active)

CC[N+](C)(C)Cc1ccccc1Br
Potency [2]: inactive | Potency [10]: inactive

CCOC(=O)O[C@]1(C(=O)COC(=O)CC)CC[C@H]2[C@@H]3CCC4=CC(=O)C=C[C@]4(C)[C@H]3[C@@H](O)C[C@@]21C
Potency [2]: inactive

CO[C@H](C(=O)[C@@H](O)[C@@H](C)O)C1Cc2cc3cc(O[C@H]4C[C@@H](O[C@H]5C[C@@H](O)[C@H](O)[C@@H](C)O5)[C@@H](O)[C@@H](C)O4)c(C)c(O)c3c(O)c2C(=O)[C@H]1O[C@H]1C[C@@H](O[C@H]2C[C@@H](O[C@H]3C[C@](C)(O)[C@H](O)[C@@H](C)O3)[C@H](O)[C@@H](C)O2)[C@H](O)[C@@H](C)O1 (stereo partly specified)
Potency [2]: inactive

COC(F)(F)C(Cl)Cl
Potency [2]: inactive | Potency [10]: inactive

CC(=O)OC(C)OC(=O)C(C)c1ccc(-c2ccccc2)c(F)c1 (stereo unspecified)
Potency [2]: inactive | Potency [10]: inactive

CO/N=C(\C(=O)N[C@@H]1C(=O)N2C(C(=O)O)=C(CSc3cnns3)CS[C@H]12)c1csc(N)n1
Potency [2]: 20.2 µM (active) | Potency [10]: 15.8 µM (active)

CC[N+](CC)(CC)CCC(O)(c1ccccc1)C1CCCCC1 (stereo unspecified)
Potency [2]: inactive | Potency [10]: inactive

O=CCCCC=O
Potency [2]: inactive | Potency [10]: inactive

COC(=O)[C@H]1[C@H]2C[C@@H]3c4[nH]c5ccccc5c4CCN3C[C@H]2C[C@@H](OC(=O)c2cc(OC)c(OC)c(OC)c2)[C@@H]1OC
Potency [2]: inactive | Potency [10]: 17.8 µM (active)

C[C@H]1[C@H](C)CC[C@]2(C(=O)O)CC[C@]3(C)C(=CC[C@@H]4[C@@]5(C)C[C@@H](O)[C@H](O)[C@@](C)(CO)[C@@H]5CC[C@]43C)[C@H]12
outcome [1]: inactive | Potency [2]: inactive | Potency [11]: inactive | Potency [12]: inactive | Potency [13]: inactive | Potency [14]: inactive | outcome [3]: inactive | Potency [4]: inactive | Potency [15]: inactive | outcome [5]: inactive | outcome [16]: inactive | max response [6]: 2.22% (inactive) | outcome [7]: inactive | outcome [17]: inactive | outcome [8]: inactive | outcome [9]: inactive | Z-AUC [18]: 1.03 (inactive) | Z-AUC ([18]; measured here: PEO1 parental Z-AUC): 0.608 | Z-AUC ([18]; measured here: PEO4 Z-AUC): 0.842

CCCCCCCCCCCC[n+]1ccc2ccccc2c1
Potency [2]: inactive | Potency [10]: inactive

COCC(=O)Nc1cc(Sc2ccccc2)ccc1N=C(NC(=O)OC)NC(=O)OC
Potency [2]: inactive

CC(C)N=c1cc2n(-c3ccc(Cl)cc3)c3ccccc3nc-2cc1Nc1ccc(Cl)cc1
Potency [2]: inactive | Potency [10]: inactive

CC(Oc1ccccc1)C(=O)N[C@@H]1C(=O)N2[C@@H]1SC(C)(C)[C@@H]2C(=O)O (stereo partly specified)
Potency [2]: inactive | Potency [10]: inactive

CC(=O)OCC(=O)[C@@]1(O)CC[C@H]2[C@@H]3C[C@H](C)C4=CC(=O)C=C[C@]4(C)[C@H]3[C@@H](O)C[C@@]21C
Potency [2]: inactive | Potency [10]: inactive

CN1Cc2c(N)cccc2C(c2ccccc2)C1 (stereo unspecified)
outcome [19]: inactive | Potency [2]: inactive | Potency [10]: inactive

CC1(CO)CC[C@]2(C(=O)O[C@@H]3O[C@H](CO)[C@@H](O)[C@H](O)[C@H]3O)CC[C@]3(C)C(=CCC4[C@@]5(C)CC[C@H](O[C@@H]6O[C@H](C(=O)O)[C@@H](O)[C@H](O)[C@H]6O)C(C)(C)C5CC[C@]43C)C2C1 (stereo partly specified)
Potency [2]: inactive | Potency [10]: inactive | activity change, negative = inhibition [11]: -2.66% [at 11.6 µM] (inactive) | activity change, negative = thiol reactive [12]: -2.52% [at 11.5 µM] (inactive) | activity, negative = inhibition [13]: 2.96% [at 11.6 µM] (inactive)

O=C(/C=C/c1c(C(=O)O)[nH]c2cc(Cl)cc(Cl)c12)Nc1ccccc1
Potency [2]: inactive | Potency [10]: inactive | Potency [11]: inactive | Potency [12]: inactive

COCCN(C)Cc1ccc2nc3sc(C(=O)N(C)C4CCCCC4)cn3c2c1
Potency [2]: inactive | Potency [10]: inactive | Potency [11]: inactive | Potency [12]: inactive | Potency [13]: inactive

C[C@@H]1O[C@@H](O[C@H]2[C@H](O)[C@@H](O)[C@H](OC[C@H]3O[C@@H](OC(=O)[C@]45CCC(C)(C)C[C@H]4C4=CCC6[C@@]7(C)C[C@H](O)[C@H](O[C@@H]8O[C@H](CO)[C@@H](O)[C@H](O)[C@H]8O)[C@@](C)(C(=O)O)C7CC[C@@]6(C)[C@]4(C)CC5)[C@H](O[C@@H]4O[C@H](CO)[C@@H](O)[C@H](O)[C@H]4O)[C@@H](O)[C@@H]3O)O[C@@H]2CO)[C@H](O)[C@H](O)[C@H]1O (stereo partly specified)
outcome [2]: inactive [at 9.52 µM] | activity change, negative = inhibition [10]: 0.162% [at 9.73 µM] (inactive) | outcome [11]: inactive [at 11.6 µM] | activity change, negative = thiol reactive [12]: 1.9% [at 11.5 µM] (inactive) | activity, negative = inhibition [13]: 4.14% [at 11.6 µM] (inactive)

CCOc1ccc(C(Nc2ccccn2)c2ccc3ccc(C)nc3c2O)cc1C (stereo unspecified)
Potency [2]: inactive | Potency [10]: inactive | Potency [11]: inactive

CC1(C)S[C@@H]2[C@H](NC(=O)C(C(=O)O)c3ccsc3)C(=O)N2[C@H]1C(=O)O (stereo partly specified)
Potency [2]: inactive | Potency [10]: inactive

C[C@@H]1O[C@@H](O[C@H]2[C@H](O)[C@@H](C(=O)O)O[C@@H](O[C@H]3CC[C@@]4(C)C(CC[C@]5(C)C4CC=C4C6CC(C)(C)CC[C@]6(C(=O)O)CC[C@]45C)C3(C)C)[C@@H]2O[C@@H]2O[C@H](CO)[C@@H](O)[C@H](O)[C@H]2O)[C@H](O)[C@H](O)[C@H]1O (stereo partly specified)
Potency [2]: inactive | Potency [10]: inactive | outcome [11]: inactive [at 11.6 µM] | activity change, negative = thiol reactive [12]: 296% [at 11.5 µM] (inactive)
